# Out of some 140,000 compounds screened, about 4,300 (3.1%) were called active. Roughly 21% stayed inconclusive and do not appear here. The full list was thinned out, with actives kept by preference. Unmarked numbers belong to inactive results.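 The calls were made as follows: active = readout at or below -70, meaning at least 70% loss of cells showing the perinucleolar compartment, a nuclear body marking cancer cells; inconclusive = readout between -30 and a set limit; inactive = the rest.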
# Test: High Content Assay for Compounds that inhibit the Assembly of the Perinucleolar Compartment;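 also: plate controls were DMSO wells for no effect and camptothecin positive control wells for full effect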
# Conditions: PC3M PTB-GFP, PNC prevalence imaging, 16 h; at 10 µM; stronger effect = lower value
# Procedure, shortened: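 PC3M cells stably expressing PTB-GFP, 750–1000 cells/well, treated 16 h at 37 °C with compound (23 nl of library stock), in duplicate. After paraformaldehyde fixation and Hoechst stain, imaged at 20x; PNC prevalence scored by image analysis.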
row,SMILES,"activity change (PNC), negative = inhibition"
1,Cc1ccc(NC(=O)NC(=O)N(C2CCCCC2)S(=O)(=O)c2ccccc2)cc1,8.69%
2,COc1ccccc1N1CCN(Cc2ccc(OC)c3ccccc23)CC1,-100% (active)
3,O=C(c1cccs1)n1nc(NCc2ccccc2)nc1NCc1ccccc1,-4.14%
4,O=C(CN1CCN(c2ncc(C(F)(F)F)cc2Cl)CC1)Nc1ccc2c(c1)OCO2,-86.4% (active)
5,O=C(O)c1ccc(NC(=O)c2cccs2)cc1,-100% (active)
6,CC(C)OCCCNC(=O)c1cc(Sc2ccc(F)cc2)nc2ccccc12,-1.71%
7,Cc1ccc(CNC(=O)COc2ccc3c(c2)CCC3)cc1,-5.6%
8,CCOC(=O)CNC(=O)CSc1nnnn1-c1cc(C)ccc1C,-8.66%
9,Cc1ccc(C(=O)N2CC(=O)Nc3ccccc32)o1,-19.5%
10,Cc1noc(NS(=O)(=O)c2ccc(N/C=C/C(=O)c3ccccc3)cc2)c1C,34.4%
11,Cc1ccc(O)c(CNc2nc3ccccc3n2C)c1,-1.77%
12,Cn1nnnc1SCC(=O)N1CCN(Cc2ccccc2)CC1,29.1%
13,Cn1cc([N+](=O)[O-])c(C(=O)Nc2cnn(Cc3ccc(F)cc3)c2)n1,-17%
14,O=C(CN1C2=NCCN2c2ccccc21)c1cccs1,-2.86%
15,Cc1onc(-c2ccccc2)c1C(=O)N1CCOCC1,-109% (active)
16,O=C(NCCCn1ccnc1)Nc1ccc(Cl)cc1Cl,-114% (active)
17,Cc1nn(Cc2ccc(F)cc2)c(C)c1NC(=O)c1noc2c1CCc1ccccc1-2,-5.67%
18,O=C(/C=C/c1ccc([N+](=O)[O-])cc1)NCCSCc1ccco1,85.9%
19,CC(C)CC(COCc1ccc(Cl)cc1)N1CCN(C(=O)c2ccc(C(F)(F)F)cc2)CCC1=O (stereo not given),49.5%
20,Cc1nn(Cc2ccccc2)c(C)c1C(=O)NCCN1C(=O)S/C(=C\c2ccc(F)cc2)C1=O,37%
21,COc1ccccc1CNC(=O)CN1CCC(n2cnc3cc(F)ccc32)CC1,26.2%
22,COc1ccc(NC(=O)COC(=O)c2ccc(NS(=O)(=O)/C=C/c3ccccc3)cc2)cc1,-91.4% (active)
23,CCCCN(CC)C(=O)c1ccc2c(c1)OCO2,21.9%
24,COc1ccc(CNC(=O)CCCn2nc(C)c([N+](=O)[O-])c2C)cc1,1.72%

row,SMILES,"activity change (PNC), negative = inhibition"
1,COc1cc2c(cc1OC)C(Nc1ccc(S(N)(=O)=O)cc1)=NC(C)(C)C2,-18.6%
2,Nc1cccc(-c2cc(-c3ccccc3)nc(-c3cccc(N)c3)n2)c1,-112% (active)
3,COc1cc(NS(=O)(=O)c2ccc(N=Cc3c(C)[nH]n(-c4ccccc4)c3=O)cc2)nc(OC)n1,-26.4%
4,COc1ccc(C2SCCN2S(=O)(=O)c2ccccc2)cc1OC (stereo not given),-9.05%
5,CCOC(=O)c1c(C)[nH]c2c1-c1ccccc1C(=O)C2=O,-124% (active)
6,COc1ccc(OC)c(NC(=O)Cn2c(=O)oc3ccccc32)c1,0.891%
7,COc1ccccc1NC1=NC(c2ccc(Cl)cc2)N=C(N)N1 (stereo not given),-92.7% (active)
8,COc1ccc(/C(C)=N/Nc2cc(C(F)(F)F)ccc2Cl)c(OC)c1,-13.2%
9,COc1ccc(OCC(=O)N2CCOCC2)cc1,-29.5%
10,COc1ccc(-n2c(C)cc(C(=O)COC(=O)c3cc(OC)c(OC)cc3NC(=O)c3cccs3)c2C)cc1,173%
11,Cc1cc2c(c(=O)n1Cc1ccco1)C(c1ccccc1)C(C#N)=C(N)O2 (stereo not given),-6.34%
12,COC(=O)/C(C#N)=C/c1occc1C,11.3%
13,COc1ccc(Cc2nnc(N/N=C/c3ccccc3O)[nH]c2=O)cc1OC,-84.6% (active)
14,CCC(CC)C(=O)N1CCN(c2cccc(C)c2C)CC1,-15.3%
15,CCc1nnc(NC(=O)/C=C/c2ccc(C)o2)s1,43.5%
16,O=C(COC(=O)c1cc(=O)[nH]c2ccccc12)Nc1nc(-c2cccc(Br)c2)cs1,21.6%
17,CCn1c(SCC(=O)Nc2ccccc2F)nc2c(c1=O)SC(C)C2 (stereo not given),-100% (active)
18,CC(=O)Nc1ccc(N2C(=O)C3C4CC(=O)C(c5ccccc54)C3C2=O)cc1 (stereo not given),13.1%
19,COc1cc(CCC(=O)OCC(=O)Nc2cccc(S(N)(=O)=O)c2)cc(OC)c1OC,17.9%
20,N/C(=N\c1nc2ccccc2o1)NC(=O)C(Cc1ccccc1)N1C(=O)c2ccccc2C1=O (stereo not given),-100% (active)
21,CC(NC(=O)COC(=O)C1CCN(S(=O)(=O)c2ccccc2C(F)(F)F)CC1)c1ccccc1 (stereo not given),-108% (active)
22,CC(=O)Nc1ccc(S(=O)(=O)NC(C)C(=O)OCC(=O)NC2CCCC2)cc1 (stereo not given),5.59%
23,COC(=O)C1=C(C)N(c2ccc(Br)cc2)C(=O)/C1=C\c1ccco1,-80.8% (active)
24,COc1ccc(N2C(=O)C(CC(=O)Nc3ccc(F)cc3)N(CCc3cccs3)C2=O)cc1 (stereo not given),20.2%

row,SMILES,"activity change (PNC), negative = inhibition"
1,CCOC(=O)NN1C(=O)c2ccccc2NC1c1cccc(O)c1 (stereo not given),-6.12%
2,COc1cc(C(=S)N2CCOCC2)cc(OC)c1OC(=O)c1cc([N+](=O)[O-])cc([N+](=O)[O-])c1,19.6%
3,COc1ccc(-c2cc3ccc(OCc4nn[nH]n4)cc3oc2=O)cc1,-119% (active)
4,O=CN1CCN(C2CC(=O)N(c3ccc4c(c3)OCO4)C2=O)CC1 (stereo not given),-6.31%
5,CC(=O)c1ccc(NC(=O)N[C@@H](Cc2ccccc2)C(=O)O)cc1,64.7%
6,c1ccc(-n2nc3ccccc3n2)cc1,-3.58%
7,CC(C)C(=O)NC(=S)Nc1ccccc1F,28.8%
8,c1ccc2cc(OCCN3CCCC3)ccc2c1,-15.5%
9,Brc1ccc(OCCn2ccnc2)cc1,-118% (active)
10,CCCCOC(=O)Nc1nccs1,243%
11,COC1=CCC2([N+](=O)[O-])CN(CC(=O)O)CC1([N+](=O)[O-])C2 (stereo not given),6.59%
12,CCS(=O)(=O)Nc1cccc(-c2cc(-c3ccccc3)c3cc(C)ccc3n2)c1,81.5%
13,Cc1cccc(OP(=O)(Nc2c(C)n(C)n(-c3ccccc3)c2=O)Oc2cccc(C)c2)c1,-6.43%
14,C=CCN(c1ccc(C(=O)Nc2cc(C)cc(C)c2)cc1)S(C)(=O)=O,0%
15,NS(=O)(=O)c1ccc(NS(=O)(=O)/C=C/c2ccccc2)cc1,-5.65%
16,CCc1ccc(NC2Nc3cc(C)nn3S2)cc1 (stereo not given),66.7%
17,Cc1ccnc(N2CCCC(C(=O)Nc3cc(F)ccc3C)C2)n1 (stereo not given),-22.4%
18,Nc1nc(SCC(=O)NNc2c(Cl)cc(Cl)cc2Cl)n[nH]1,21.1%
19,CC(=O)Nc1ccc(/C(C)=N/NC(=O)CN(c2ccccc2Br)S(C)(=O)=O)cc1,-2.45%
20,CCNS(=O)(=O)c1ccc(NC(=O)c2cncc(Br)c2)cc1,6.83%
21,O=C(Nc1nnc(SCc2ccc(Cl)cc2Cl)s1)C1COc2ccccc2O1 (stereo not given),43%
22,Cc1ccc(O)c(-c2cc(C(=O)NCc3ccccc3)[nH]n2)c1,-13.6%
23,O=C(NC1CCCC1)C(NS(=O)(=O)c1ccc(Br)s1)c1ccccc1 (stereo not given),48.1%
24,Cc1scc(C(=O)NNC(=S)NCc2ccccc2)c1C,11.8%

row,SMILES,"activity change (PNC), negative = inhibition"
1,COc1ccccc1Nc1nc(N)nc(CN(C)C2CCCCC2)n1,-29.7%
2,CCOC(=O)N1CCN(CC(=O)c2c(C)[nH]c3ccccc23)CC1,-18.6%
3,Cc1cc(C)nc(SC2CCCCC2NS(=O)(=O)c2ccc(Cl)cc2)n1 (stereo not given),-107% (active)
4,COC(=O)c1cc(NC(=O)Cc2ccccc2[N+](=O)[O-])ccc1Cl,-21.5%
5,O=C(NNC1CC(=O)N(c2cccc(Cl)c2)C1=O)c1cccnc1 (stereo not given),-121% (active)
6,Cn1c(=O)cc(OCCCC(=O)N2CCN(Cc3ccc4c(c3)OCO4)CC2)c2ccccc21,19.5%
7,Cc1ccc(-c2cn3cc([N+](=O)[O-])ccc3n2)cc1,19.9%
8,COC(=O)c1cc(C(=O)OC)cc(N2C(=O)CC(N3CCN(c4ccccc4)CC3)C2=O)c1 (stereo not given),-94.7% (active)
9,O=C(NCCCO)/C(=C\C=C\c1ccccc1)NC(=O)c1ccccc1Cl,26.4%
10,CCOc1ccccc1C1C(C(=O)OC)=CN(C)C=C1C(=O)OC,3.14%
11,CCOc1ccc2nc(C(=O)N3CCCC(C)C3)sc2c1 (stereo not given),6.06%
12,Cc1cc(C)c2c(c1)cc(C)c1nnc(SCC(=O)Nc3cc(C)on3)n12,-88.4% (active)
13,COc1cc(/C=C(/NC(=O)c2ccc(Cl)cc2Cl)C(=O)O)cc(OC)c1OC,-21.4%
14,Nc1ccc(C(=O)OCC(=O)NC2CCCc3ccccc32)cc1[N+](=O)[O-] (stereo not given),-26.5%
15,COc1ccc(NS(=O)(=O)c2cc(NC(=O)/C=C/c3cc(OC)c(OC)c(OC)c3)ccc2N2CCCCC2)cc1,-0.688%
16,CN1CCN(c2ccc(S(=O)(=O)N3CCCCC3)cc2NC(=O)Cc2ccccc2F)CC1,41.3%
17,CC(C)(C)NC(=O)C(=O)NCc1ccncc1,-17.6%
18,NC1=NC(=O)C(Cc2cccc(Cl)c2Cl)S1 (stereo not given),-13.4%
19,CC(C)n1c(C(O)c2ccccc2)nc2ccccc21 (stereo not given),24.7%
20,Cc1ccccc1OCC(=O)Nc1nc(C)c(C(=O)N(C)C)s1,-15.1%
21,CCOc1ccccc1Nc1nnc(SCC(=O)Nc2cc(C)on2)s1,1.96%
22,COCCOC(=O)C1=C(C)N=c2s/c(=C\c3cccs3)c(=O)n2C1c1cccs1 (stereo not given),-82.9% (active)
23,O=C1NC(c2ccccc2)=NC1(Nc1ccccn1)C(F)(F)F (stereo not given),23.3%

# From PubChem BioAssay AID2417 (National Center for Advancing Translational Sciences (NCATS), 2010)
